# Assay results from PubChem BioAssay (NCI).
# About 83,000 compounds went through this panel and 20% of them were active in at least one assay; those are over-represented in the sample as a whole.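 For each line, cells grew in 96-well plates with the test compound present at a single concentration for 48 hours.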 A number with no mark means an inactive call. Active and inactive are the calls of the source. How the source made its calls: active means growth percent below 10; inactive means the rest.
# Tested on: NCI-H226 lung
# Assay: NCI-60 one-dose screen, 48 h (100 = growth as untreated, 0 = no growth, -100 = all killed)
# Conditions: 10 µM unless noted
row,Structure (SMILES),growth
1,CCn1c(Cc2ccccc2Nc2c(Cl)cccc2Cl)nnc1SCC(=O)Nc1cccc(OC)c1,83.3%
2,COc1ccc2nc(C)cc(Sc3nc4ccccc4s3)c2c1,39.5%
3,COc1cnc2c(c1)C(=O)c1c-2n(CCCN2CCN(C)CC2)c(=O)c2cc(Cl)ccc12,30.4%
4,c1cn2cc(-c3ccc4ncn(C5CCCCC5)c4c3)nc(-c3ccc4c(c3)ncn4C3CCCCC3)c2n1,-56.4% (active)
5,CN1C(=O)N(C)C2C1NN=c1s/c(=C\c3ccc(C(F)(F)F)cc3)c(=O)n12 (stereo unspecified),43.2%
6,CN1C(=O)N(C)C2C1NN=c1s/c(=C\c3ccsc3)c(=O)n12 (stereo unspecified),46.1%
7,C/C(=N\Nc1ccc([N+](=O)[O-])cn1)c1ccc(N)cc1,109%
8,COc1ccccc1/C=N\Nc1ccc([N+](=O)[O-])cn1,98.7%
9,CCCCCCCCCCCCCCCCCC(=O)[O][Sn]([CH2]CCC)([CH2]CCC)[CH2]CCC,-74.6% (active)
10,C[C@H](NC(=O)c1snnc1C1CC1)c1c(F)cccc1Cl,96.1%
11,CC(C)c1cccc(C#N)c1,101%
12,CN1C(=O)N(C)C2C1NN=c1s/c(=C\c3ccc(Br)cc3)c(=O)n12 (stereo unspecified),59.8%
13,O=C1SCN(Cc2ccccc2)CN1Cc1ccccc1,96.2%
14,C[N+](C)(C)CC(=O)N/N=C\c1ccco1,103%
15,COc1cc(C2CC(c3ccc(Cl)cc3)=NN2C(C)=O)ccc1Oc1nc2c(c(=O)n(C)c(=O)n2C)n1C (stereo unspecified),76.8%
16,CCN1CCN(Cc2ccc(NC(=O)Nc3ccc(-n4ccc5c(NC(=O)c6ccccc6)nccc54)cc3)cc2C(F)(F)F)CC1,71.1%
17,Nc1nc(N)c2cc(NCc3ccc(Cl)c(Cl)c3)ccc2n1,-74.8% (active)
18,O=c1oc2ccccc2cc1-c1cc(-c2ccc(-c3cc(-c4cc5ccccc5oc4=O)nc(-c4cc5ccccc5oc4=O)c3)cc2)cc(-c2cc3ccccc3oc2=O)n1,97.8%
19,C=C1C(=O)O[C@H]2[C@H]1CC/C(COC(=O)N[C@@H](Cc1c[nH]c3ccccc13)C(=O)OC)=C\CC[C@@]1(C)O[C@@H]21,58.4%

row,Structure (SMILES),growth
1,COc1cc(OC)c(Cl)cc1N,108%
2,COC(=O)c1ccc2c(c1)nc(-c1cc3ccccc3[nH]c1=O)n2-c1cc(C(C)(C)C)[nH]n1,90.4%
3,Fc1ccc(-c2nc(-c3ccc(-c4nc5ccc(F)cc5[nH]4)cc3)no2)cc1,54.9%
4,CCCC(CCC)(C(N)=O)C(=O)O,98.5%
5,CNC(=O)OC1C(O[C@H]2C[C@H]3[C@@H]4CC=C5C[C@@H](O)CC[C@]5(C)[C@H]4CC[C@]3(C)[C@H]2[C@H](C)C(=O)CCC(C)C)OCC(O)C1OC1OCC(O)C(O)C1OC(=O)c1ccc(OC)cc1 (stereo partly specified),3.4% (active)
6,CC(=O)O[C@@H]1CC2C(C)(C)CCCC2(C)C2=C1C(=O)C(C(C)C)=CC2=O (stereo partly specified),-78% (active)
7,CC(=O)Oc1c(Cl)c(Cl)c(Cl)c(Cl)c1Cl,103%
8,Oc1c(C(Nc2ccccc2Br)c2ccccc2)ccc2cccnc12 (stereo unspecified),35%
9,O=C1C(Cl)=C(Nc2cccc3ccccc23)C(=O)c2ccccc21,87.8%
10,Nc1c(C(=O)Nc2ccccc2)sc2nc3c(cc12)C(=O)CCC3,68%
11,CCOCCNc1ccc(S(=O)(=O)c2ccc(N)cc2)cc1N,94.6%
12,CCCCSc1ncnc2c1ncn2C1CCCCO1 (stereo unspecified),107%
13,CCNCCCn1c2c(c3ccc(Cl)cc3c1=O)C(=O)c1cc(OC)cnc1-2,-6.31% (active)
14,COc1ccc2nc3ccccc3c(NCc3ccc(C)cc3)c2c1,42.1%
15,C=CCOC(=O)C1=C(C)NC2=C(C(=O)CCC2)C1c1ccc(F)cc1 (stereo unspecified),89.9%
16,O=C(O)C(CCc1ccccc1)NCc1ccccc1 (stereo unspecified),106%
17,COc1ncnc2[nH]cc(CN3CCN(c4ccc(F)cc4)CC3)c12,103%
18,O=S(=O)(Cc1ccc(Cl)cc1Cl)c1ccc(Cl)cc1,69.3%
19,COc1ccc(-c2nc3ccccc3n3cccc23)cc1,94.7%

# Tested on: NCI-H322M lung
# Assay: as above
# Conditions: 10 µM unless noted
row,Structure (SMILES),growth
1,CCn1c(Cc2ccccc2Nc2c(Cl)cccc2Cl)nnc1SCC(=O)Nc1cccc(OC)c1,79.4%
2,COc1ccc2nc(C)cc(Sc3nc4ccccc4s3)c2c1,60%
3,COc1cnc2c(c1)C(=O)c1c-2n(CCCN2CCN(C)CC2)c(=O)c2cc(Cl)ccc12,49.3%
4,c1cn2cc(-c3ccc4ncn(C5CCCCC5)c4c3)nc(-c3ccc4c(c3)ncn4C3CCCCC3)c2n1,1.23% (active)
5,CN1C(=O)N(C)C2C1NN=c1s/c(=C\c3ccc(C(F)(F)F)cc3)c(=O)n12 (stereo unspecified),32.4%
6,CN1C(=O)N(C)C2C1NN=c1s/c(=C\c3ccsc3)c(=O)n12 (stereo unspecified),65.1%
7,C/C(=N\Nc1ccc([N+](=O)[O-])cn1)c1ccc(N)cc1,120%
8,COc1ccccc1/C=N\Nc1ccc([N+](=O)[O-])cn1,107%
9,CCCCCCCCCCCCCCCCCC(=O)[O][Sn]([CH2]CCC)([CH2]CCC)[CH2]CCC,-91.4% (active)
10,C[C@H](NC(=O)c1snnc1C1CC1)c1c(F)cccc1Cl,123%
11,CC(C)c1cccc(C#N)c1,109%
12,CN1C(=O)N(C)C2C1NN=c1s/c(=C\c3ccc(Br)cc3)c(=O)n12 (stereo unspecified),49.7%
13,O=C1SCN(Cc2ccccc2)CN1Cc1ccccc1,95.3%
14,C[N+](C)(C)CC(=O)N/N=C\c1ccco1,105%
15,COc1cc(C2CC(c3ccc(Cl)cc3)=NN2C(C)=O)ccc1Oc1nc2c(c(=O)n(C)c(=O)n2C)n1C (stereo unspecified),72.9%
16,CCN1CCN(Cc2ccc(NC(=O)Nc3ccc(-n4ccc5c(NC(=O)c6ccccc6)nccc54)cc3)cc2C(F)(F)F)CC1,80.8%
17,Nc1nc(N)c2cc(NCc3ccc(Cl)c(Cl)c3)ccc2n1,-79% (active)
18,O=c1oc2ccccc2cc1-c1cc(-c2ccc(-c3cc(-c4cc5ccccc5oc4=O)nc(-c4cc5ccccc5oc4=O)c3)cc2)cc(-c2cc3ccccc3oc2=O)n1,108%
19,C=C1C(=O)O[C@H]2[C@H]1CC/C(COC(=O)N[C@@H](Cc1c[nH]c3ccccc13)C(=O)OC)=C\CC[C@@]1(C)O[C@@H]21,80.5%

row,Structure (SMILES),growth
1,COc1cc(OC)c(Cl)cc1N,110%
2,COC(=O)c1ccc2c(c1)nc(-c1cc3ccccc3[nH]c1=O)n2-c1cc(C(C)(C)C)[nH]n1,77%
3,Fc1ccc(-c2nc(-c3ccc(-c4nc5ccc(F)cc5[nH]4)cc3)no2)cc1,70.5%
4,CCCC(CCC)(C(N)=O)C(=O)O,111%
5,CNC(=O)OC1C(O[C@H]2C[C@H]3[C@@H]4CC=C5C[C@@H](O)CC[C@]5(C)[C@H]4CC[C@]3(C)[C@H]2[C@H](C)C(=O)CCC(C)C)OCC(O)C1OC1OCC(O)C(O)C1OC(=O)c1ccc(OC)cc1 (stereo partly specified),57.6%
6,CC(=O)O[C@@H]1CC2C(C)(C)CCCC2(C)C2=C1C(=O)C(C(C)C)=CC2=O (stereo partly specified),-19.1% (active)
7,CC(=O)Oc1c(Cl)c(Cl)c(Cl)c(Cl)c1Cl,92.3%
8,Oc1c(C(Nc2ccccc2Br)c2ccccc2)ccc2cccnc12 (stereo unspecified),24.5%
9,O=C1C(Cl)=C(Nc2cccc3ccccc23)C(=O)c2ccccc21,83.1%
10,Nc1c(C(=O)Nc2ccccc2)sc2nc3c(cc12)C(=O)CCC3,67.1%
11,CCOCCNc1ccc(S(=O)(=O)c2ccc(N)cc2)cc1N,101%
12,CCCCSc1ncnc2c1ncn2C1CCCCO1 (stereo unspecified),114%
13,CCNCCCn1c2c(c3ccc(Cl)cc3c1=O)C(=O)c1cc(OC)cnc1-2,45%
14,COc1ccc2nc3ccccc3c(NCc3ccc(C)cc3)c2c1,30.3%
15,C=CCOC(=O)C1=C(C)NC2=C(C(=O)CCC2)C1c1ccc(F)cc1 (stereo unspecified),95.6%
16,O=C(O)C(CCc1ccccc1)NCc1ccccc1 (stereo unspecified),103%
17,COc1ncnc2[nH]cc(CN3CCN(c4ccc(F)cc4)CC3)c12,107%
18,O=S(=O)(Cc1ccc(Cl)cc1Cl)c1ccc(Cl)cc1,50.3%
19,COc1ccc(-c2nc3ccccc3n3cccc23)cc1,96.6%
